PubChem BioAssay AID1275 (Emory University Molecular Libraries Screening Center, 2008)
Screen size: about 1,000 compounds; about 160 (16%) were called active. No rule for the calls is given here. This is one part of the list.

The compounds below were run against Neutrophil cytosol factor 1 (Homo sapiens) (UniProt P14598) (assay: p47phox binding inhibitors, dose response, biochemical, NADPH oxidase regulatory subunit, fluorescence polarization (AID 1275)). Details: at 12.5 µM.
Neutrophil cytosol factor 1 (Homo sapiens), sequence (P14598 whole entry, looked up): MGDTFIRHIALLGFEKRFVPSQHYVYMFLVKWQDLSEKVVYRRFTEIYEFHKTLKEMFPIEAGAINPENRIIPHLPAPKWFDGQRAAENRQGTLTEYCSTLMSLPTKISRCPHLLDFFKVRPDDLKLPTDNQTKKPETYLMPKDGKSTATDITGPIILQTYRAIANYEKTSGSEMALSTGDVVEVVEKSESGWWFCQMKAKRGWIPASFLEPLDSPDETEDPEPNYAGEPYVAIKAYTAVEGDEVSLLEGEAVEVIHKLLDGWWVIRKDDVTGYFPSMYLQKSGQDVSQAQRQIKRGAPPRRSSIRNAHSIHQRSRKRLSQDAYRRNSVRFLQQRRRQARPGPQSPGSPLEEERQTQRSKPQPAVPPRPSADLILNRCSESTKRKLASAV

Percent of control, lower = inhibition, active:
N#CC(C#N)=C1C=C2C=C(N3CCCCC3)CCC2CC1 (stereo unspecified) 107
Cc1ccc(-n2c(C)cc(C3N=C(N)Nc4nc5ccccc5n43)c2C)c(C)c1 (stereo unspecified) 66.2
CCN1CCN(Cc2ccc(NC(=O)c3ccc(C)c(NC(=O)c4c[nH]c5cc(C(F)(F)F)ccc5c4=O)c3)cc2C(F)(F)F)CC1 53.8
CN(C)c1ccc(/C=C/C(=O)c2cc(Cl)ccc2O)cc1 50.8
Cc1ccc2cc3c(N)c4c(C)ccc(C)c4nc3nc2c1 51.8
CN(C)c1ccc(/C=C(\C#N)C(=O)c2ccccc2)cc1 69.6
